Source: PubChem BioAssay
Values without a mark were called inactive. For some of these results: Measured potencies and affinities stand elsewhere. The source made the active and inactive calls. Unless noted, no rule for the calls is given here.

Key:
[1] = antimalarial activity against Dd2 strain (AID 2302;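 active = growth inhibition above 50% at the single 2 µM test dose, taken to imply half-maximal potency below 2 µM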;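 also: 0% = DMSO untreated growth and 100% = chloroquine plus artemisinin killed control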); conditions: P. falciparum Dd2 in RBCs, LDH growth readout, 72 h; at 2 µM; hits give high values
[2] = human hepatoma cell viability loss – ATP luminescence, cytotoxicity control for P. falciparum antimalarial project, primary screen (AID 2303;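 active = inhibition above 50%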;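 also: 0% = DMSO wells and 100% = digitonin-killed cells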); conditions: HepG2 viability, 24-48 h, at 10 µM, hits give high values
[3] = molecular target: L-lactate dehydrogenase (Plasmodium falciparum (isolate CDC / Honduras)) (UniProt Q27743); experiment: PfLDH activity inhibition – cell lysate, 3D7 strain, counter-screen for P. falciparum growth inhibition project (AID 2304);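 also: 0% = vehicle and 100% = reference inhibitor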; conditions: P. falciparum 3D7 crude extract, LDH APAD/NBT absorbance; at 2 µM; hits give high values
L-lactate dehydrogenase (Plasmodium falciparum (isolate CDC / Honduras)), sequence (Q27743 whole entry, looked up): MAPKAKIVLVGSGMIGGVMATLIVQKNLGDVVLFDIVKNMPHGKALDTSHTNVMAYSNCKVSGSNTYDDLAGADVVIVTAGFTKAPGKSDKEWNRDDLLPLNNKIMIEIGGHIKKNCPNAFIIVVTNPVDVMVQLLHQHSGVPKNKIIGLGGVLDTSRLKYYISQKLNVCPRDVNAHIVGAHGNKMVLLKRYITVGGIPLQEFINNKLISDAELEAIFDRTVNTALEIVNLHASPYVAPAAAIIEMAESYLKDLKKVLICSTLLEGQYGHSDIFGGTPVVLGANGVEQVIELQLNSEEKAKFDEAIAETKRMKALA

[4] = inhibition of 3D7 malaria parasite growth – strain 3D7 (AID 2306);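 also: 0% = DMSO wells and 100% = chloroquine plus artemisinin control wells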; conditions: P. falciparum 3D7 erythrocytic growth, LDH absorbance, 72 h; at 2 µM; hits give high values
[5] = molecular target: Calcium-dependent protein kinase 1 (Plasmodium falciparum (isolate 3D7)) (UniProt P62344); experiment: PfCDPK1 kinase inhibitors, biochemical, TCAMS library (AID 1159585; cut-off not given, nearly all actives have IC50 up to about 0.98 µM;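 also: inhibitors leave more ATP so luminescence rises with inhibition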); conditions: recombinant PfCDPK1, Kinase-Glo ATP depletion luminescence
Calcium-dependent protein kinase 1 (Plasmodium falciparum (isolate 3D7)), sequence (P62344 whole entry, looked up): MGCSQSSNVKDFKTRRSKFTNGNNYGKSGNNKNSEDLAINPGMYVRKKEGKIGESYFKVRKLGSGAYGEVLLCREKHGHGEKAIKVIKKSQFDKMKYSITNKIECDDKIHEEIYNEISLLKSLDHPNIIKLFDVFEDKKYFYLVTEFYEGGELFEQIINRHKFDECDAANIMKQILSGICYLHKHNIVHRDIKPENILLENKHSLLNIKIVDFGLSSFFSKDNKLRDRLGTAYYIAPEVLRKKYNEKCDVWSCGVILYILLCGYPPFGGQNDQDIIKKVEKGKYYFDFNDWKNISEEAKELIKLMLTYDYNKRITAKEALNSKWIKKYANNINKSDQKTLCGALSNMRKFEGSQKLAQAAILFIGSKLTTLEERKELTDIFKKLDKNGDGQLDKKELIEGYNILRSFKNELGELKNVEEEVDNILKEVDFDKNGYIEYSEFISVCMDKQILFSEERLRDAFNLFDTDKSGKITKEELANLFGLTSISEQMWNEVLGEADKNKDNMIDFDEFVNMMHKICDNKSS

[6] = molecular target: Plasmodium falciparum protein kinase 6 (PK6, PF3D7_1337100) (UniProt Q8IDW1); experiment: PfPK6 kinase inhibitors, biochemical, TCAMS library (AID 1159586); conditions: recombinant PfPK6, Kinase-Glo ATP depletion luminescence
Plasmodium falciparum protein kinase 6 (PK6, PF3D7_1337100), sequence (Q8IDW1 1-305): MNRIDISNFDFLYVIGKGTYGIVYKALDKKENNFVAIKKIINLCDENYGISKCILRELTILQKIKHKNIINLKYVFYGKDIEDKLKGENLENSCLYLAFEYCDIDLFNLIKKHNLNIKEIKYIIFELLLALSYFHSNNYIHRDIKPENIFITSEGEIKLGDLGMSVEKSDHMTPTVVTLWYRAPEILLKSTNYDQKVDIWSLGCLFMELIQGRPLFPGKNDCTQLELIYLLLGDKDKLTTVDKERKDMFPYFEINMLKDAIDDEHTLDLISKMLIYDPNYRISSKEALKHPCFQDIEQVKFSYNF

[7] = molecular target: Protein kinase 7 (PK7), Plasmodium falciparum 3D7 (PF3D7_0213400) (UniProt Q7YTF7); experiment: inhibition of Plasmodium PK7 catalytic activity – biochemical, TCAMS antimalarial set, Kinase-Glo luminescence (AID 1159587); conditions: recombinant PfPK7, Kinase-Glo ATP depletion luminescence
Protein kinase 7 (PK7), Plasmodium falciparum 3D7 (PF3D7_0213400), sequence (Q7YTF7 1-343): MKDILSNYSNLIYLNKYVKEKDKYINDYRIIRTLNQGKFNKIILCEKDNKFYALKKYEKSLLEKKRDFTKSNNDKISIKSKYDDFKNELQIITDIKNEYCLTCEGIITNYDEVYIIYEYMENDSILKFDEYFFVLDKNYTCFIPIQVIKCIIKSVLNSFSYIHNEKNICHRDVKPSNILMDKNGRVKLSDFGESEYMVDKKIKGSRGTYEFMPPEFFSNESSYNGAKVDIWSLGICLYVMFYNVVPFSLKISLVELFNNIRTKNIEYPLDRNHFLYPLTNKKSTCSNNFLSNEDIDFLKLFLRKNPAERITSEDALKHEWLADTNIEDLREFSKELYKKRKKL

[8] = molecular target: Calcium-dependent protein kinase 4 (Plasmodium falciparum (isolate 3D7)) (UniProt Q8IBS5); experiment: PfCDPK4 kinase inhibitors, biochemical, TCAMS library (AID 1159588; cut-off not given, nearly all actives have IC50 up to about 0.91 µM); conditions: recombinant PfCDPK4, Kinase-Glo ATP depletion luminescence
Calcium-dependent protein kinase 4 (Plasmodium falciparum (isolate 3D7)), sequence (Q8IBS5 whole entry, looked up): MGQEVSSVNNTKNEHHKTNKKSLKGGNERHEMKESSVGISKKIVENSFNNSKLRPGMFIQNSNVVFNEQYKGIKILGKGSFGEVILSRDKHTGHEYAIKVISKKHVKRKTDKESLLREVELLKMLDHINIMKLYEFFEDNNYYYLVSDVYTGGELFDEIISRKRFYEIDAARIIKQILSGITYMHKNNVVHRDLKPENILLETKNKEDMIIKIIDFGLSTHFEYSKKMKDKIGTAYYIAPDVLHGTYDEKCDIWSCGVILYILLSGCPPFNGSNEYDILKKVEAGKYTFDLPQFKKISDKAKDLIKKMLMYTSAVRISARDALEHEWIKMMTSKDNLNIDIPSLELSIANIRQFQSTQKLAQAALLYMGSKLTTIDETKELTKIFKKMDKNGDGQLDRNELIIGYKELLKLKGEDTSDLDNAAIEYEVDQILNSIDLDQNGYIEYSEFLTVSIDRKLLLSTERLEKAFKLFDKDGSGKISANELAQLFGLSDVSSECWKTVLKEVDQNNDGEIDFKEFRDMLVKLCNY

Compound	growth inhibition [1]	inhibition [2]	inhibition [3]	growth inhibition [4]	outcome [5]	outcome [6]	outcome [7]	outcome [8]
COc1ccc(NC(=O)/C=C/c2ccccc2Cl)cc1OCCN1CCC(O)(c2ccc(Cl)c(C(F)(F)F)c2)CC1	9%	37%	-1%	101% (active)	inactive	inactive	inactive	inactive
FC(F)(F)Oc1ccc(Nc2cc(-c3ccncc3)nc(-c3cccnc3)n2)cc1	52% (active)	24%	0%	94% (active)	inactive	inactive	inactive	inactive
O=c1cc(NCCCNCc2ccc(Cl)c(Cl)c2)[nH]c2cc(F)cc(F)c12	94% (active)	11%	0%	102% (active)	inactive	inactive	inactive	inactive
Cc1ccc(-c2cc(C(=O)Nc3ccc(S(=O)(=O)N4CCCCC4)cc3)[nH]n2)c(O)c1	92% (active)	6%	-5%	97% (active)	inactive	inactive	inactive	inactive
COc1cc2nc(NCCN3CCOCC3)n3nc(-c4ccccc4)nc3c2cc1OC	98% (active)	15%	-3%	96% (active)	inactive	inactive	inactive	inactive
CN1CCC(N(C)C(=O)C=Cc2cn(-c3ccccc3)nc2-c2cc3ccccc3o2)CC1	5%	38%	2%	92% (active)	inactive	inactive	inactive	inactive
COc1ccc2nc(C)cc(Nc3ccc(Cl)cc3)c2c1	3%	10%	-2%	89% (active)	inactive	inactive	inactive	inactive
COc1ccc(CCN2CCC(CN(C)Cc3cnn(-c4ccccc4)c3)CC2)cc1	5%	25%	-1%	90% (active)	inactive	inactive	inactive	inactive
CC(c1cccc(S(=O)(=O)NCc2cccc(C(F)(F)F)c2)c1)N1CCC(N2CCCCC2)CC1 (stereo not given)	35%	37%	2%	99% (active)	inactive	inactive	inactive	inactive
CC(O)C1CCCCN1C(=O)c1cccc(-c2ccc(-c3nc4ccccc4[nH]3)s2)c1 (stereo not given)	23%	24%	-1%	100% (active)	inactive	inactive	inactive	inactive
Cc1cc(NC(=O)c2coc3cc(F)c(N4C[C@@H](C)N(C)[C@@H](C)C4)cc23)cnc1-c1ccc(C#N)cc1	71% (active)	35%	-3%	99% (active)	inactive	inactive	inactive	inactive
CN(C)CCNCc1ccc(-c2cccc(-c3nc4ccccc4[nH]3)c2)cc1	63% (active)	31%	6%	101% (active)	inactive	inactive	inactive	inactive
N#Cc1ccc2c(c1)CCN(CCC1CCC(NC(=O)/C=C/c3c[nH]c4c(Br)cccc34)CC1)CC2 (stereo not given)	65% (active)	32%	0%	101% (active)	inactive	inactive	inactive	inactive
COc1cc(C(F)(F)F)cc2[nH]c(CNCCCNc3nc4ccccc4[nH]3)cc12	2%	59% (active)	2%	102% (active)	inactive	inactive	inactive	inactive
O=C(NC1CCN(c2ccnc3cc(Cl)ccc23)C1)c1ccc(F)cc1F (stereo not given)	100% (active)	31%	2%	100% (active)	inactive	inactive	inactive	inactive
Cc1cc(N2CCCC2)nc(Nc2ccc(NC(=O)Nc3ccccc3)cc2)n1	100% (active)	35%	1%	99% (active)	inactive	inactive	inactive	inactive
COc1ccc2nccc(CCN3C[C@H](CNCc4ccc5c(n4)NC(=O)CS5)[C@H](O)C3)c2n1	26%	4%	-2%	86% (active)	inactive	inactive	inactive	inactive
COc1ccc(NS(=O)(=O)c2ccc(C(=O)Nc3ccc(C(F)(F)F)cc3)cc2)cc1N1CCN(CC2CC2)CC1	-5%	15%	1%	92% (active)	inactive	inactive	inactive	inactive
O=C(Nc1ccc(Cn2ncc(N3CCCNCC3)c(Cl)c2=O)cc1)Nc1ccc(OCc2ccccc2)cc1	32%	15%	5%	90% (active)	inactive	inactive	inactive	inactive
Cc1[nH]cnc1Cc1ccc2c(c1O)c1ccccc1n2C	16%	9%	-2%	90% (active)	inactive	inactive	inactive	inactive
